Assay [1] in a line: E. coli DRC41 culture turbidity changes, primary screen, E. coli filamentation inducer project, strain DRC41, OD650, 48 h (AID 1152).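 Further: E. coli MC1000 strain DRC41 lacking acrAB efflux pump and sulA.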 The conditions noted are these: E. coli DRC41 (acrAB sulA), higher = more signal, called active from +8 up or from −8 down.
The nature of assay [2]: small-molecule binders of probe aLefty1, primary screen, biochemical, small-molecule microarray, 635/667 nm fluorescence (AID 1153).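 Further: score merges spot fluorescence with signal-to-noise ratio from the scanned slide images.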 The conditions noted are these: higher = more signal.
Assay [3] in a line: PSAC antagonists in infected red cells, primary screen, cell-based, P. falciparum Indochina, OD700, 1 h (AID 1154). The conditions noted are these: P. falciparum Indochina infected RBC osmotic lysis, higher = more signal, called active from +8 up or from −8 down.
The nature of assay [4]: PSAC antagonists in infected red cells, primary screen, cell-based, P. falciparum Indochina, OD700, 2 h (AID 1155).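 Further: lysis reports solute entry through the parasite surface anion channel PSAC; channel blockers reduce lysis of infected cells.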 The conditions noted are these: P. falciparum Indochina infected erythrocytes, osmotic lysis OD700; higher = more signal, called active from +8 up or from −8 down.
Assay [5] is described as follows: osmotic lysis modulators in infected erythrocytes, primary screen, PSAC antagonist project, cell-based, P. falciparum Indochina, OD700, 3 h (AID 1156). The conditions noted are these: higher = more signal, called active from +8 up or from −8 down.
The nature of assay [6]: PSAC antagonists in infected red cells, primary screen, cell-based, P. falciparum Indochina, OD700, 18 h (AID 1157). The conditions noted are these: P. falciparum Indochina infected erythrocytes, osmotic lysis OD700, 18 h; higher = more signal, called active from +8 up or from −8 down.
Assay [7] in a line: modulators of S6 phosphorylation in cells, primary screen, cell-based, A549, cytoblot, luminescence, serum-stimulated (AID 1158).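 Further: serum-stimulated A549 lung adenocarcinoma cells; signal is phosphorylated S6 detected by cytoblot immunostaining with HRP secondary.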 The conditions noted are these: A549 phospho-S6 cytoblot, 5 h, higher = more signal.
Assay [8] has as its target NADPH oxidase 2 (Homo sapiens) (UniProt P04839). The experiment in a line: NOX2-dependent H2O2 signal modulators, primary screen, NOX inhibitor project, cell-based, HEK293-NOX2, PMA-stimulated, Amplex Red fluorescence (AID 1159). Further: test concentration not given here. The conditions noted are these: 45 min, higher = more signal, called active from +8 up or from −8 down.
The target in assay [9] is NADPH oxidase 4 (Homo sapiens) (UniProt Q9NPH5). Kind of assay: NOX4-dependent H2O2 signal modulators, primary screen, NOX inhibitor project, cell-based, HEK293-NOX4, tetracycline-induced, Amplex Red fluorescence (AID 1160). The conditions noted are these: 45 min, higher = more signal, called active from +8 up or from −8 down.
In assay [10] the target is NADPH oxidase 5 (Homo sapiens) (UniProt Q96PH1). Kind of assay: NOX5-dependent H2O2 signal modulators, primary screen, NOX inhibitor project, cell-based, HEK293-NOX5, Amplex Red fluorescence (AID 1161). The conditions noted are these: HEK293-NOX5, ionomycin, 45 min, higher = more signal.

The source made the active and inactive calls.

NADPH oxidase 4 (Homo sapiens), sequence (Q9NPH5 whole entry, looked up): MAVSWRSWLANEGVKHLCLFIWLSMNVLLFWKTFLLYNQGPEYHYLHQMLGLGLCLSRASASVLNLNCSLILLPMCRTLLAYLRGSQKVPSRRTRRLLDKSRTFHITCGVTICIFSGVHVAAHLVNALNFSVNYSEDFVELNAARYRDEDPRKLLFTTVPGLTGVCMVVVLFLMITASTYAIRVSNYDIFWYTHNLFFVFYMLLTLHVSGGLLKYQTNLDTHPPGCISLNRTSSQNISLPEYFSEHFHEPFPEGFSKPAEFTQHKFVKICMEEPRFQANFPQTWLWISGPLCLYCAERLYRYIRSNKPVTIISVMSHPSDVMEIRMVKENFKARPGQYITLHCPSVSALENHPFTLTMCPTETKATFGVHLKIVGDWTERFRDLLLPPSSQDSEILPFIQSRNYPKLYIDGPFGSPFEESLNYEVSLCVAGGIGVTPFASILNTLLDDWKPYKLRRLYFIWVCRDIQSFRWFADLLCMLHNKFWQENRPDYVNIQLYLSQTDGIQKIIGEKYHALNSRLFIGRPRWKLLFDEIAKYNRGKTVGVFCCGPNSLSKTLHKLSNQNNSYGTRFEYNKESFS
NADPH oxidase 2 (Homo sapiens), sequence (P04839 whole entry, looked up): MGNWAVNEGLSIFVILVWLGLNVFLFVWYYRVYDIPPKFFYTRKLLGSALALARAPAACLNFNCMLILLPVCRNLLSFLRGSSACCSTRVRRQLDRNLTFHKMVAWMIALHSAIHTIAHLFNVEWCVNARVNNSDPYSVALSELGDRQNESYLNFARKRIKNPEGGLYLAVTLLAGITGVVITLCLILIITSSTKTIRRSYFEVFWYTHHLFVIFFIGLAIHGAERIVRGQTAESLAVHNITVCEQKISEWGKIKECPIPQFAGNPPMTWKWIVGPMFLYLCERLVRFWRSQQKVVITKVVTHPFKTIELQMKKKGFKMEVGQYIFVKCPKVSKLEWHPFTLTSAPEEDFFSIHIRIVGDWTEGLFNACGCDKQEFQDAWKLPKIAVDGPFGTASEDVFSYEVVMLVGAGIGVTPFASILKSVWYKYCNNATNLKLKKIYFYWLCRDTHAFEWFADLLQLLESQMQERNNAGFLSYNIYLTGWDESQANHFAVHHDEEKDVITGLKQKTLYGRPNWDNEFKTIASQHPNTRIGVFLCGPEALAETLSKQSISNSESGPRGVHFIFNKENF
NADPH oxidase 5 (Homo sapiens), sequence (Q96PH1 whole entry, looked up): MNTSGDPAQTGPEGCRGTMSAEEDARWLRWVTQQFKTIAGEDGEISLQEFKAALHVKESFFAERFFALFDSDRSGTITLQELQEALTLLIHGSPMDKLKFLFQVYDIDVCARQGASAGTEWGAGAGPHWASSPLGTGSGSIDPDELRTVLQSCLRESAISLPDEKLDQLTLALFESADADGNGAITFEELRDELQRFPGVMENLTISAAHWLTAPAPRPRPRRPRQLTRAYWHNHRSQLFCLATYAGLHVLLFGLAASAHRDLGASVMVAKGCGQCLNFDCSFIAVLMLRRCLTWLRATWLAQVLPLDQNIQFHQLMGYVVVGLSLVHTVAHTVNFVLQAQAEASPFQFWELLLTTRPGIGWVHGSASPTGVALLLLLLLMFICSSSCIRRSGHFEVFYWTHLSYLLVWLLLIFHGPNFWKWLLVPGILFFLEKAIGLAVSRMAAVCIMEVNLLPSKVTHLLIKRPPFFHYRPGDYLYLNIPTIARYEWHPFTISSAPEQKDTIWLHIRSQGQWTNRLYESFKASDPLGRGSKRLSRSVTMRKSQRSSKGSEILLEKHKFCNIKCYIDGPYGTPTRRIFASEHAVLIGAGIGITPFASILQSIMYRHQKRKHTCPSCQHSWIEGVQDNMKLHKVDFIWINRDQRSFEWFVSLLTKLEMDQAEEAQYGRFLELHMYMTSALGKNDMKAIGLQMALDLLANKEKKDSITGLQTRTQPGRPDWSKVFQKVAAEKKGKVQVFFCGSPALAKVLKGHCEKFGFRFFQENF

On to `[N-]=[N+]=Nc1ccccc1C[C@]1(C(=O)NCc2ccccc2)N=C(c2ccc(OCCCO)cc2)O[C@H]1c1ccccc1`, for which the z-score is 0.383 (inactive) in [1]; 17.6 (active) in assay [3]; 3.08 (inactive) in assay [4]; 1.14 (inactive) in assay [5]; 0.786 (inactive) in assay [6]; -0.16 in assay [7]. Moreover, the values for the z-score in assay [8], in assay [9] and in [10] were -0.172 (inactive), 1.45 (inactive) and 1.03, respectively. In addition, the composite z-score in [2] stood at 0.394.

As to `Cc1ccc(S[C@]2(C(=O)NC3CC3)CC(=O)N(Cc3ccccc3Cl)[C@@H]2c2ccc(CO)cc2I)cc1`, the z-score in [1] was 0.386 (inactive); in [3] it was 6.9 (inactive); in [4], 0.789 (inactive); in assay [5], 0.796 (inactive); in assay [6] it was 0.0589 (inactive); in assay [7], -0.331. Also, the z-score was 1.53 (inactive) in assay [8], -1.86 (inactive) in assay [9] and 1.12 in assay [10]. The compound also returned a composite z-score in assay [2] of 0.191.

Regarding `COc1cc(CO)cc(I)c1O[C@H]1C=C(C(=O)NCCO)C[C@@H](N(Cc2ccc(F)cc2)C(=O)C2CCCO2)[C@@H]1O` (stereo not given in full), the z-score in assay [1] was 3.54 (inactive); in [3] it was 1.92 (inactive); in assay [4], 0.581 (inactive); in [5], 1.03 (inactive); in [6], 0.23 (inactive); in assay [7], -0.0981. The results for the z-score in assay [8], in [9] and in assay [10] were 0.0499 (inactive), 0.93 (inactive) and 0.73, respectively. For the same compound, the composite z-score in assay [2] is -0.147.

`Cc1ccc(S[C@]2(C(=O)NCc3ccccc3)CC(=O)N(C(C)C)[C@@H]2c2ccc(CO)cc2I)cc1`: the z-score in assay [1] was 0.0841 (inactive); in assay [3] it was 5.42 (inactive); in [4], 1.19 (inactive); in [5], 0.121 (inactive); in [6] it was 0.301 (inactive); in [7] it was 0.0741. For the same compound, the z-score in [8] is 2.05 (inactive); in [9], -1.1 (inactive); in assay [10], -0.199. The composite z-score in assay [2] turned out to be 0.33.

Consider `COc1cc2c(cc1OC)CN(C(=O)[C@@H]1[C@H]3C(=O)O[C@H](c4ccccc4)[C@H](c4ccccc4)N3[C@H](c3ccccc3OCCO)[C@@]13C(=O)Nc1ccc(C#CC4(O)CCCCCC4)cc13)CC2`, for which the z-score in assay [1] was 2.01 (inactive); in assay [3] it was 3.46 (inactive); in assay [4] it was 2.47 (inactive); in assay [5] it was 1.26 (inactive); in [6], 2.21 (inactive); in assay [7], 0.454. Also, the figures for the z-score in [8], in [9] and in assay [10] were 1.73 (inactive), 0.934 (inactive) and 2.25, respectively. The compound also had a composite z-score in assay [2] of -0.2.

Take `O=C(O)[C@H](Cc1ccccc1)n1cc(-c2ccccn2)nn1`: the z-score in assay [1] was -0.267 (inactive); in [3] it was -0.258 (inactive); in assay [4], -0.431 (inactive); in [5] it was -0.906 (inactive); in [6] it was -0.0561 (inactive); in assay [7] it was -0.428. The z-score in [8] was -1.61 (inactive); in assay [9], -0.653 (inactive); in assay [10], -1.24. In assay [2], the composite z-score is -0.0969.

On to `CC(C)N1CC=CC23O[C@@H]4C=CCOC(=O)[C@@H]4[C@H]2C(=O)N(C(C)CO)[C@@H]3C1=O` (stereo not given in full), for which the z-score was -0.32 (inactive) in assay [1]; 0.287 (inactive) in [3]; 0.0397 (inactive) in assay [4]; 0.112 (inactive) in [5]; 0.111 (inactive) in assay [6]; 0.74 in assay [7]. The z-score in assay [8] was 0.67 (inactive); in assay [9] it was 0.266 (inactive); in assay [10], 0.393. The composite z-score in assay [2] is 0.233.

As for `[N-]=[N+]=Nc1ccccc1[C@@H]1OC(c2ccc(OCCCO)cc2)=N[C@]1(CCS(=O)(=O)c1ccccc1)C(=O)NCCN1CCOCC1`, the z-score in [1] is 0.0992 (inactive); in [3], 27.4 (active); in assay [4], 20.8 (active); in [5] it was 1.9 (inactive); in [6] it was 0.667 (inactive); in [7] it was 1.12. The values for the z-score in assay [8], in [9] and in assay [10] were -3.49 (inactive), -0.729 (inactive) and -1.84, respectively. The composite z-score in [2] worked out at 0.417.

`CC(C)CN1C(=O)[C@@]2(Cc3ccccc31)c1ccccc1C(=O)N(Cc1ccccc1C(F)(F)F)[C@H]2c1ccc(CO)cc1`: the z-score in assay [1] was 1.14 (inactive); in [3] it was 0.21 (inactive); in [4], -0.419 (inactive); in assay [5] it was -0.495 (inactive); in assay [6], -0.48 (inactive); in [7], 2.04. Besides, the z-score in assay [8] is 0.0489 (inactive); in assay [9] it was 0.771 (inactive); in [10], 1.34. Besides, the composite z-score in assay [2] is -0.345.

As for `COCCCNC(=O)[C@]1(CCC(=O)OC(C)(C)C)N=C(c2ccc(OCCCO)cc2)O[C@@H]1c1ccccc1`, the z-score in [1] was 0.134 (inactive); in assay [3], 14.7 (active); in [4], 1.61 (inactive); in assay [5], 0.58 (inactive); in assay [6], 0.57 (inactive); in assay [7] it was -0.507. Moreover, the z-score in assay [8] was -0.00397 (inactive); in assay [9] it was 0.689 (inactive); in assay [10] it was -0.139. In [2], this compound had a composite z-score of -0.166.

Turning to `CCOC(=O)C1=CC[C@@H](c2cc(Cl)ccc2Cl)N(S(=O)(=O)c2ccc(C)cc2)[C@H]1c1ccc(OC)cc1`, the z-score in [1] is -0.718 (inactive); in assay [3], 2.98 (inactive); in assay [4] it was 1.92 (inactive); in assay [5], 0.926 (inactive); in assay [6] it was 0.826 (inactive); in assay [7] it was -0.371. Moreover, the z-score in assay [8] was 0.28 (inactive); in [9], -0.51 (inactive); in assay [10], 0.465. For the same compound, the composite z-score in assay [2] was 0.369.

For `COc1cc2c(cc1O)C(C)N(Cc1cc3c(cc1Br)OCO3)CC2` (stereo not given), the z-score is 1.2 (inactive) in [1]; 2.87 (inactive) in assay [3]; 0.551 (inactive) in [4]; 0.117 (inactive) in assay [5]; 0.401 (inactive) in assay [6]; 0.36 in assay [7]. Also, the results for the z-score in assay [8], in assay [9] and in [10] were -3.74 (inactive), -2.96 (inactive) and -2.91, respectively. Further, the composite z-score in assay [2] is -0.0196.

In the case of `O=C1O[C@@H](c2ccccc2)[C@@H](c2ccccc2)N2[C@@H](c3ccccc3OCCO)[C@]3(C(=O)Nc4ccc(C#CCCO)cc43)[C@@H](C(=O)Nc3nc4ccccc4s3)[C@H]12`, the z-score in assay [1] was 1.4 (inactive); in assay [3], 2.06 (inactive); in assay [4], 3.56 (inactive); in assay [5], 1.59 (inactive); in assay [6], 1.72 (inactive); in assay [7] it was 0.206. Also, the z-score in [8] is 1.3 (inactive); in assay [9] it was 0.352 (inactive); in assay [10], 1.23. The compound also returned a composite z-score in assay [2] of 0.13.
